Compound activity as filed in PubChem BioAssay.
Shown are actives, neighbours in structure and some others; about 1.4% of the full set was active somewhere.
3CLpro inhibitor: SARS-CoV 3CLpro protease inhibition | inhibition, % at 6 µM | recombinant SARS-CoV 3CLpro, quenched FRET peptide cleavage | P0C6X7 | 290,000 compounds, 0.14% hits; in the data active = inhibition above about 12%
Mtb hypoxia inh: reduces hypoxia-regulated biosensor signal in M. tuberculosis. M. tuberculosis hypoxia-regulated fluorescent reporter, fluorescence. fluorescence inhibition, % (no concentration beside the values). 300,000 compounds, 0.1% hits. AID 1159583; in the data active = fluorescence inhibition mostly above about 23%, no sharp cut-off; inactive = mostly below about 17%
PrP UTR inh: inhibition of PrP 5' UTR reporter expression; inhibition, % (no concentration beside the values); 340,000 compounds, 0.35% hits; cell-based PrP 5' UTR mRNA reporter, plate reader; in the data active = inhibition above about 52%; also: 0 = median of the neutral control wells
PrPC TRFRET: inhibitors of human cell surface prion protein PrPC; inhibition, % at 13.8 µM; AID 720596; 370,000 compounds, 0.43% hits; P04156; TR-FRET read-out; in the data active = inhibition above about 24%; also: 0% = median of the test wells and 100% = reference compound wells
BJeLR viability: kills HRASV12-expressing BJeLR cells. BJeLR (HRASV12) viability, CellTiter-Glo ATP luminescence, 48 h. inhibition, % (no concentration beside the values). 300,000 compounds, 0.17% hits. AID 1554; in the data active = inhibition above about 50%
RecA splice inh: inhibitors of M. tuberculosis RecA intein splicing. P9WHJ3. cell-free RecA intein splicing, fluorescence. inhibition, % (no concentration beside the values). 290,000 compounds, 0.75% hits; in the data active = inhibition above about 30%;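 also: 0% = vehicle wells and 100% = reference inhibitor control wells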
Target sequence (P9WHJ3 whole entry, looked up, canonical isoform): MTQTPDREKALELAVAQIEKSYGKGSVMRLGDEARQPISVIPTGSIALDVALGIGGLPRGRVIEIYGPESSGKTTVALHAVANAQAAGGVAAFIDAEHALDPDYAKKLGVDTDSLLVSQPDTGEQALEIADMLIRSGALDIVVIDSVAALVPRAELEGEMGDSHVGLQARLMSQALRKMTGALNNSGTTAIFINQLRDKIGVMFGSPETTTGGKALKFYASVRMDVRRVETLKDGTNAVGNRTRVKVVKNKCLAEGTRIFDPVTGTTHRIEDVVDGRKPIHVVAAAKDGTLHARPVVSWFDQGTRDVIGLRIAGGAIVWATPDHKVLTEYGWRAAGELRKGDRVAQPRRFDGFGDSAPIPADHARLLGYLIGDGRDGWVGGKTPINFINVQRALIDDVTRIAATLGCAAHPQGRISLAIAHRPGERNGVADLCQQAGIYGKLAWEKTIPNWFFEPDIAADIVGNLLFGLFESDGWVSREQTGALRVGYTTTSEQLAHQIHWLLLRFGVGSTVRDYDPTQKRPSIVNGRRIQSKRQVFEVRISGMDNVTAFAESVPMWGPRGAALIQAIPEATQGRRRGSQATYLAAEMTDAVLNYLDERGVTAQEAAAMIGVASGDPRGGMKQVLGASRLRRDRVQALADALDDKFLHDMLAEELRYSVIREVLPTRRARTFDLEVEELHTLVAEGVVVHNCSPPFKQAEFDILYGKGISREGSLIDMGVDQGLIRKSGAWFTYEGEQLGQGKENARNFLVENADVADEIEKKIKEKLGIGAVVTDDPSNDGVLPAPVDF
PrPC confirm: cell surface PrPC inhibition, TR-FRET confirmation; shares compounds with PrPC TRFRET; cell surface PrPC level; inhibition, % at 13.8 µM; 1,500 compounds, 65% hits; in the data active = inhibition above about 25%
LD9 cytotox: counter-screen for PrPc inhibitors: cytotoxicity in LD9 cells. shares compounds with PrPC TRFRET. luminescence viability. inhibition, % at 13.8 µM. 1,500 compounds, 29% hits. AID 743201; in the data active = inhibition above about 9.5%
An asterisk follows results filed as active; . = no result shown.

SMILES	3CLpro inhibitor	Mtb hypoxia inh	PrP UTR inh	PrPC TRFRET	BJeLR viability	RecA splice inh	PrPC confirm	LD9 cytotox
Cc1cccc(C(=O)NNC(=O)C23CC4CC(CC(C4)C2)C3)c1O	3	4	-9	6	1	2	.	.
CCCOc1ccc(C(CC(=O)O)NC(=O)c2sc3ccccc3c2Cl)cc1 (stereo not given)	7	3	-13	43*	8	3	34*	-5
COc1cc(NC(=O)C2CCN(S(=O)(=O)c3ccc(Cl)cc3)CC2)ccc1-n1cnnn1	-1	3	5	27*	-6	3	21	15*
CCCc1nc(SCC(=O)Nc2ccc(N3CCOCC3)cc2)c2ccccc2n1	-1	.	-4	18	-10	1	.	.
CC(C)(C)CCNc1nc(-c2ccccn2)nnc1-c1ccccc1	.	.	.	28*	.	.	27*	34*
CC1CCN(C(=O)c2ccc3c(c2NCCO)C(=O)c2ccccc2C3=O)CC1	1	.	-31	-87	9	7	.	.
CC1CN(C(C)CO)C(=O)c2cccc(NS(=O)(=O)c3cccs3)c2OC1CN(C)Cc1ccncc1 (stereo not given)	.	5	.	.	.	.	.	.
CC=CC=CC(=O)Nc1nccs1	.	6	.	.	.	.	.	.
C/C(=C/CCC(C)C1CCC2(C)C3CCC4C(C)(C)C(=O)CCC4(C)C3=CCC12C)C(=O)O (stereo not given)	.	.	.	.	-1	17	.	.
Cc1n[nH]c(=S)c2nn(-c3ccccc3F)c(C)c12	-4	-1	3	46*	2	-1	68*	3
O=C(Nc1cccc(-c2nc3ccccc3[nH]2)c1)c1cccc(NC(=O)c2ccco2)c1	-3	-2	-11	37*	6	-19	-6	18*
COc1cc(/C=C/C(=O)OCC(=O)Nc2ccc3c(c2)OCCO3)ccc1O	1	6	-21	-3	-3	1	.	.
CC1CC(=NNC(=O)c2cccs2)CC(C)(C)C1 (stereo not given)	.	-4	.	.	.	.	.	.
c1ccc(-c2nnc(NC3=NCCC3)o2)cc1	2	12	-16	-3	5	0	.	.
CCc1ccc(NC(=O)C(C)Sc2nc(-c3ccco3)c(C#N)c(=O)[nH]2)cc1 (stereo not given)	3	-3	-2	28*	-4	5	16	-9
COc1cc(C(=O)NC2CCCCN(Cc3cccc(C(F)(F)F)c3)C2=O)cc(OC)c1OC (stereo not given)	.	.	.	49*	.	.	8	-7
O=C(NC1CC1)C1=CC(c2csc3ccccc23)CC(OCc2ccc(CO)cc2)O1 (stereo not given)	.	13	.	.	.	.	.	.
Cc1ccc(CN2CCN(N=Cc3ccc(C(=O)O)cc3)CC2)c(C)c1	.	-9	.	.	.	.	.	.
CCC1=C(CC2NCCc3ccccc32)CC2c3cc(OC)c(OC)cc3CCN2C1 (stereo not given)	.	.	7	76*	.	.	83*	28*
Cn1c(N2CCC(C(N)=O)CC2)nc2c1c(=O)n(Cc1ccc(Br)cc1)c(=O)n2C	1	7	-1	26*	-2	0	29*	2
C=C1C(=O)O[C@@H]2C[C@@H](C)[C@@H]3C=CC(=O)[C@@]3(C)[C@@H](OC(C)=O)[C@H]12	.	.	.	95*	-18	8	104*	34*
Cc1ccc(S(=O)(=O)Oc2ccc(C=N/N=C3/NC(=O)C(CC(=O)O)S3)cc2)cc1[N+](=O)[O-] (stereo not given)	.	2	.	.	.	.	.	.
O=C(Nc1cccc(Cl)c1)Nc1ccc2c(c1)OCO2	2	1	-95	32*	-20	-1	31*	-3
O=C(c1cc(COc2ccc3ncccc3c2)on1)N1CCCC1	-2	-7	-2	42*	4	11	42*	9
CC(C)c1ccc(-n2c(-c3ccccc3)c[n+]3c2CCc2ccccc2-3)cc1	-1	.	-8	41*	11	5	50*	37*
SMILES	3CLpro inhibitor	Mtb hypoxia inh	PrP UTR inh	PrPC TRFRET	BJeLR viability	RecA splice inh	PrPC confirm	LD9 cytotox
CC(C)C=C1CCCCC1N(C)C(=O)NC(C)C (stereo not given)	.	12	.	.	.	.	.	.
O=C(CNC(=O)c1ccncc1)NN=Cc1cc(Br)ccc1O	.	-7	.	.	.	.	.	.
COc1cc(C=NO)nc(-c2ccccn2)c1	.	.	44	37*	.	.	33*	22*
Cc1csc(NC(=O)c2cc3c(C)nn(Cc4ccccc4Cl)c3s2)n1	6	-11	-7	33*	-5	-2	24	-1
CC[C@@H]1CCC[C@@H](O)[C@@H](C)C(=O)O[C@H](C)[C@@H](C)C/C=C(C)/C(OC)=C\C(=O)N(C)C([C@@H](C)CC)C(=O)N(C)[C@@H](C(C)C)C(=O)N(C)[C@@H](COC)C(=O)N2CCC[C@H]2C(=O)N(C)[C@@H](C(C)C)C(=O)N2CCC[C@H]2C(=O)O1 (stereo not given in full)	.	.	.	41*	.	.	51*	16*
Nc1nc2ccc(Cl)cc2cc1C(=O)NCc1ccccc1Br	.	.	.	49*	.	.	81*	-2
O=C(O)C1=CC(c2ccc(C(F)(F)F)cc2)CC(OCCCCO)O1 (stereo not given)	.	3	.	.	.	.	.	.
COc1ccccc1-c1n[nH]c(=S)o1	4	2	-14	48*	.	.	48*	-1
CC(C)c1nc(SCC(=O)Nc2ccc(N3CCOCC3)cc2)c2ccccc2n1	5	1	-5	33*	-15	2	52*	-2
CC(=O)c1ccc(CCCCCCCCCC(=O)O)s1	6	-5	1	76*	-7	-2	68*	-10
CCCCOCCCNc1ncnc2c1[nH]c1ccccc12	-4	-7	-14	31*	-2	2	24*	17*
O=C(OCCC12CC3CC(CC(C3)C1)C2)c1ccc(NCc2cc(O)ccc2O)cc1	.	.	-2	28*	.	.	45*	72*
O=C(COc1ccccc1Cl)Nc1ccc(C(=O)N2CCCCC2)cc1	0	0	-11	4	0	-1	.	.
CC(=NO)c1cccc(N2Cc3ccccc3C2)c1	.	-1	.	.	.	.	.	.
COc1ccc2nc(NC(=O)c3cccs3)sc2c1	1	0	.	27*	9	-3	15	4
COc1ccc(CN2CCC(=O)N(C(CO)Cc3ccccc3)CC2)cc1 (stereo not given)	.	-2	.	.	.	.	.	.
O=C(NCC1CCCO1)C(=O)NN=Cc1ccccc1C(=O)O (stereo not given)	.	2	.	.	.	.	.	.
CC(C)(C)OC(=O)NCCCCC(C(=O)N1CCN(C(=O)OC(C)(C)C)CC1)n1cc(CCC(=O)O)nn1 (stereo not given)	.	0	.	.	.	.	.	.
